Test results as given in ChEMBL document CHEMBL3433997, “St. Jude Leishmania screening dataset” (2016).
Where “and” joins values, the source holds several entries; their conditions need not be identical. Equal values may be shown once.

Legend:
Format in all cases: functional
[1] = target: Solute carrier family 2, facilitated glucose transporter member 1 (Homo sapiens) (UniProt P11166); test: ST_JUDE_LEISH: Cytotoxicity at 2uM final concentration against transgenic Leishmania Mexicana promastigotes LmGLUT1 that are glucose transport deficient and complemented with the human glucose transporter GLUT1. Activity is measured by DNA content using SYBR green in vitro
[2] = target: Hexose transporter 1 (Plasmodium falciparum) (UniProt O97467); test: ST_JUDE_LEISH: Cytotoxicity at 2uM final concentration against transgenic Leishmania Mexicana promastigotes LmPfHT that are glucose transport deficient and complemented with the Plasmodium falciparum hexose transporter. Activity is measured by DNA content using SYBR green in vitro
[3] = target: Glucose transporter (Leishmania mexicana) (UniProt O61059); test: ST_JUDE_LEISH: Cytotoxicity at 2uM final concentration against transgenic Leishmania Mexicana promastigotes LmGT2 that are glucose transport deficient and complemented with the L. Mexicana glucose transporter 2. Activity is measured by DNA content using SYBR green in vitro

Chain of Solute carrier family 2, facilitated glucose transporter member 1 (Homo sapiens) (P11166 whole entry): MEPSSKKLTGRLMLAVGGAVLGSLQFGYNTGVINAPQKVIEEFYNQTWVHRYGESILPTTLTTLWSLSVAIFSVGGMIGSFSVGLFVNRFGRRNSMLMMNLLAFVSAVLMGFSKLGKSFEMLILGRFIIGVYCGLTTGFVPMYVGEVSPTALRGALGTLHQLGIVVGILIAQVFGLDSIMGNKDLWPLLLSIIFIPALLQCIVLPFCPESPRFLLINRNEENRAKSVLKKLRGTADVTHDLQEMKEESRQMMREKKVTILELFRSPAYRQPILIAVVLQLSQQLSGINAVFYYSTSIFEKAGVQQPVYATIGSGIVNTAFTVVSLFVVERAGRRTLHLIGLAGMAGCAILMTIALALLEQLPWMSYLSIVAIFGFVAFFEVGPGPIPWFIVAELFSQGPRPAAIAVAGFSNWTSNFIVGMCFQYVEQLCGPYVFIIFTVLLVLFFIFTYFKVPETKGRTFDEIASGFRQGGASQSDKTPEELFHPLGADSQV

Structure (SMILES)	inhibition [1]	inhibition [2]	inhibition [3]
O=C(/C=C/c1ccc(Cl)c(Cl)c1)N1CCC(CN2CCC(c3c(-c4ccccc4)[nH]c4ccccc34)CC2)CC1	-1.32%	1.74%	0.62%
Brc1cnc(NC2=NCCN2)c(Br)c1	2.63%	3.41%	3.27%
CC(=O)C1(c2ccccc2)CCN(CCC2(c3ccc(Cl)c(Cl)c3)CN(C(=O)C3CCCCC3)CCO2)CC1 (stereo unspecified)	4.85%	2.27%	3.92%
O=C(NC1CCC(CN2CCC(c3c[nH]c4ccccc34)CC2)CC1)C1(O)c2ccccc2-c2ccccc21 (stereo unspecified)	1.4%	2.05%	2.03%
CC[C@H]1CN2CC[C@H]1C[C@@H]2[C@@H](O)c1cc(Cl)nc2ccc(OC)cc12	11%	8.14%	8.37%
c1ccc(C(OCCC2CCN(Cc3cccc4cccnc34)CC2)c2ccccc2)cc1	9.36%	8.53%	5.64%
CCCc1c(C(=O)NC2CCC(CN3CCC(c4c[nH]c5ccccc45)CC3)CC2)cnn1-c1ccccc1 (stereo unspecified)	3.14%	1.15%	1.83%
CCCCc1ccc2[nH]cc(C3=CCN(C)CC3)c2c1Br	0.79%	-0.14%	2.44%
O=C(Nc1ccc(Oc2ccccc2)cc1)NC1CCC(CN2CCC(c3c[nH]c4ccccc34)CC2)CC1 (stereo unspecified)	1.21%	0.51%	-0.05%
CCOC(C(=O)OCC1CCCN1C(C)C)(c1ccccc1)c1ccccc1 (stereo unspecified)	3.57%	3.09%	1.53%
COc1ccc(C=CC(=O)NC2CCC(CN3CCC(c4c[nH]c5ccccc45)CC3)CC2)cc1 (stereo unspecified)	3.28% and -0.32%	1.24% and -0.89%	-5.37% and -4.75%
CC(=O)Nc1ccc2[nH]cc(C3CCN(CC4CCC(NC(=O)/C=C/c5ccc(Cl)c(Cl)c5)CC4)CC3)c2c1 (stereo unspecified)	-0.34% and -0.54%	-0.56% and -1.03%	0.33% and -0.43%
